A number with no mark means an inactive call. Results filed as inconclusive are left out. Activity calls are given as the source filed them. Calls follow the shape of the dose curve; as a rule, active = well fitted curve in the direction sought with a large enough effect; inconclusive = small, poorly fitted or top-dose-only effect, or another doubt; inactive = no such curve, though single readings can be large; an effect the other way counts as inactive or inconclusive.

Assay [1] has as its target Glutathione peroxidase 1 (Homo sapiens) (UniProt P07203). As to the kind of experiment: Primary qHTS Assay for Inhibitors of Recombinant Selenoprotein Glutathione Peroxidase 1 (GPX1) (AID 1845191). Also: nearly all actives have a fitted effect of over 65% in size. As to activity, negative = inhibition: % is scaled to controls: 0 for no effect and ±100 for the full control effect. Summed up: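 GR-coupled assay: compounds preincubated 30 min at room temperature with GPX1, then reaction started with CHP; final 10 nM GPX1, 1 mM GSH, 0.5 mM CHP, 0.5 mM NADPH, 100 nM GR, 0.01% BSA, pH 7.5 Tris buffer. NADPH fluorescence (340/450 nm) read at 0 and 15 min.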

In assay [2] the target is Phospholipid hydroperoxide glutathione peroxidase GPX4 (Homo sapiens) (UniProt P36969). Put plainly: Primary qHTS Assay for Inhibitors of Recombinant Selenoprotein Glutathione Peroxidase 4 (GPX4) (AID 1845192). Also: nearly all actives have a fitted effect of over 65% in size. As to activity change, negative = inhibition: series mostly up to about 50 µM; % is scaled to controls: 0 for no effect and ±100 for the full control effect. The method, boiled down: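 GR-coupled assay: recombinant GPX4 preincubated 30 min with compound at room temperature; final 200 nM GPX4, 1 mM GSH, 0.5 mM cumene hydroperoxide, 0.5 mM NADPH, 100 nM GR, 0.01% BSA, pH 7.5 Tris. NADPH fluorescence (340/450 nm) read at 0 and 15 min.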

In assay [3] the target is Luciferin 4-monooxygenase (Photinus pyralis) (UniProt P08659). As to the kind of experiment: Primary firefly luciferase (FLuc) qHTS assay for identification of artifact compounds. (AID 1845220). Also: nearly all actives have a fitted effect of over 60% in size.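 As to activity change, negative = inhibition: series mostly up to about 54 µM; plate controls were DMSO vehicle for no effect and no enzyme for full effect.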 Summed up: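 D-luciferin and ATP (10 uM each, final) in Tris acetate buffer pH 7.6 were incubated with compounds for 15 min at room temperature. The reaction was started with 10 nM Photinus pyralis luciferase and luminescence read after 5 min. Percent inhibition was fitted to a 4-parameter Hill equation.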

The nature of assay [4]: Primary fluorescence-based thiol-reactive (MSTI) qHTS assay for identification of artifact compounds. (AID 1845221). Also: nearly all actives have a fitted effect of over 65% in size. Also: potency is read from the fitted curve at half-maximal effect.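 As to activity change, negative = thiol reactive: series mostly up to about 54 µM; thiol-reactive compounds lower the probe fluorescence signal.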 The method, boiled down:
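Reactivity toward the thiol probe MSTI (4 uM) is scored by fluorescence at Ex/Em 525/598 nm after 1 h at room temperature. Acetyl-MSTI and MSTI define the activity scale.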

For assay [5], the system named is Nanoluciferase (engineered Oplophorus gracilirostris luciferase). Put plainly: Primary Nanoluciferase (NLuc) qHTS assay for identification of artifact compounds. (AID 1845222).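 Also: series mostly up to about 54 µM; 0% = DMSO and -100% = no enzyme.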 Summed up: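 Diluted conditioned medium from NLuc-expressing S16 cells treated with compounds for 15 min at room temperature, then Nano-Glo substrate added; luminescence read after 5 min. Percent inhibition versus no-enzyme and DMSO controls fitted to 4-parameter Hill equation.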

Assay [6] is described as follows: Primary redox qHTS assay for identification of artifact compounds. (AID 1845223). Also: potency is read from the fitted curve at half-maximal effect.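 As to redox activity (% of DA3003): 0% = DMSO and 100% = reference compound.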 Summed up: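 Amplex Red (25 uM) and HRP (250 mU/mL) in HBSS, with compounds for 15 min, then 250 uM DTT for 30 min, room temperature, dark. Fluorescence 525/598 nm read; normalized to DMSO and 10 uM DA3003; Hill fit.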

Chain of Glutathione peroxidase 1 (Homo sapiens) (P07203 whole entry, looked up): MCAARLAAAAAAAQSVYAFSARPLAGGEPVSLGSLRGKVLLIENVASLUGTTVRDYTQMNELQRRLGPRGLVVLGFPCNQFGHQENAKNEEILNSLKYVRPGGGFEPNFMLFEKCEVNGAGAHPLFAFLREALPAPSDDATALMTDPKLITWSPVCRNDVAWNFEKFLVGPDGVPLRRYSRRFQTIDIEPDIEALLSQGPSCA
Chain of Phospholipid hydroperoxide glutathione peroxidase GPX4 (Homo sapiens) (P36969 whole entry, looked up): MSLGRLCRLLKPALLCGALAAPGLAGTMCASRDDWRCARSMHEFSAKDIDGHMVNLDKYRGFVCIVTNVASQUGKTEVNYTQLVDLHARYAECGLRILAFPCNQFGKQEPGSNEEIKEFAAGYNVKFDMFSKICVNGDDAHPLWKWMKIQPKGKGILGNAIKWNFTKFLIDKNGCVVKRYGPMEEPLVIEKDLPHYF

With `C[C@H]1[C@H](C)CC[C@]2(C(=O)O)CC[C@]3(C(=O)O)C(=CCC4[C@@]5(C)CC[C@H](O[C@@H]6O[C@@H](C)[C@H](O)[C@@H](O)[C@H]6O)C(C)(C)C5CC[C@]43C)[C@H]12` (stereo partly drawn), the Potency result in assay [1], in assay [2], in assay [3], in assay [4], in assay [5] and in assay [6] was “inactive” each time.
For the compound `CC(O)C(O)/C=C/C=C/C(=O)O[C@@H]1C=C(C(=O)O)[C@](O)(CO)[C@@]2(C)CCCC(C)(C)[C@H]12` (stereo partly drawn), the Potency result in assay [1], in assay [2], in assay [3], in assay [4], in assay [5] and in assay [6] was “inactive” in each case.
In the case of `C[C@@H]1O[C@@H](O[C@H]2[C@H](OC(=O)[C@]34CCC(C)(C)C[C@H]3C3=CCC5[C@@]6(C)CC[C@H](O[C@@H]7O[C@H](CO[C@@H]8OC[C@H](O)[C@H](O)[C@H]8O)[C@@H](O)[C@H](O)[C@H]7O)C(C)(C)C6CC[C@@]5(C)[C@]3(C)C[C@H]4O)OC[C@@H](O)[C@@H]2O)[C@H](O)[C@H](O[C@@H]2OC[C@](O)(CO)[C@H]2O)[C@H]1O[C@@H]1OC[C@H](O)[C@H](O[C@@H]2OC[C@@H](O)[C@H](O)[C@H]2O)[C@H]1O` (stereo partly drawn), the Potency result in assay [1] and in assay [2] was “inactive” throughout. For the same compound, the activity change, negative = inhibition in assay [3] is -1.94% [at 11.6 µM]. Besides, the activity change, negative = thiol reactive in assay [4] is 415% [at 11.5 µM]. For the same compound, the activity, negative = inhibition in assay [5] is 0.577% [at 11.6 µM]. Further, the redox activity (% of DA3003) in assay [6] is 19.6% [at 11.5 µM].
Regarding `CCCc1[nH]nc2c1C(c1cc(Cl)cc(Cl)c1O)C(C#N)=C(N)O2` (stereo not drawn), the Potency entry in assay [1], in assay [2], in assay [3], in assay [4] and in assay [5] was “inactive” throughout. Moreover, the Potency in assay [6] is 11.9 µM (active).
Take `CC(C)/C=C1/NC(=O)C(C(C)C)n2c1nc1c(O)cccc1c2=O` (stereo not drawn): the Potency result in assay [1], in assay [2], in assay [3], in assay [4], in assay [5] and in assay [6] was “inactive” each time.
As for `CSCC1OC(n2cnc3c(=O)[nH]cnc32)C(O)C1O` (stereo not drawn), the Potency result in assay [1], in assay [2], in assay [3], in assay [4], in assay [5] and in assay [6] was “inactive” in each case.
Turning to `CC1(C)CC[C@]2(C(=O)O[C@@H]3O[C@H](CO)[C@@H](O)[C@H](O)[C@H]3O)CC[C@]3(C)C(=CCC4[C@@]5(C)C[C@@H](O)[C@H](O)[C@@](C)(CO)C5[C@H](O)C[C@]43C)C2[C@@H]1O` (stereo partly drawn), the Potency entry in assay [1], in assay [2], in assay [3], in assay [5] and in assay [6] was “inactive” each time. Also, the Potency in assay [4] was 3.16 µM (active).
In the case of `CC(=O)OC1(C)CC(O)C2(O)C=COC(OC3OC(CO)C(O)C(O)C3O)C12` (stereo not drawn), the Potency entry in assay [1], in assay [2], in assay [3], in assay [4], in assay [5] and in assay [6] was “inactive” each time.
Regarding `CC(C)(OC1OC(CO)C(O)C(O)C1O)C1CCC(O)(CO)C2CC(=O)C(C)(O)C2C1` (stereo not drawn), the Potency result in assay [1], in assay [2], in assay [3], in assay [4], in assay [5] and in assay [6] was “inactive” each time.
Consider `Cc1nnc(-c2sc(NC(=O)[C@H](C(C)C)n3c(=O)[nH]c4ccccc4c3=O)nc2C)o1`, for which the Potency result in assay [1], in assay [2], in assay [3], in assay [4], in assay [5] and in assay [6] was “inactive” in each case.
With `CC1(C)CC[C@]2(C(=O)O[C@@H]3O[C@H](CO)[C@@H](O)[C@H](O)[C@H]3O)CC[C@]3(C)C(=CCC4[C@@]5(C)C[C@@H](O)[C@H](O)[C@@](C)(CO)C5[C@H](O)C[C@]43C)C2C1` (stereo partly drawn), the Potency entry in assay [1], in assay [2], in assay [3], in assay [4], in assay [5] and in assay [6] was “inactive” each time.
For the compound `C[C@@H]1O[C@@H](OC[C@H]2O[C@@H](OCc3ccccc3)[C@H](O)[C@@H](O)[C@@H]2O)[C@H](O)[C@H](O)[C@H]1O`, the Potency entry in assay [1], in assay [2], in assay [3], in assay [5] and in assay [6] was “inactive” throughout. Also, the Potency in assay [4] was 5.19 µM (active).
Turning to `CNc1nc(Nc2cn(C(C)(C)C#N)nc2C)ncc1C(F)(F)F`, the Potency entry in assay [1], in assay [2], in assay [3], in assay [4], in assay [5] and in assay [6] was “inactive” in each case.
`COC(=O)C1=CO[C@@H](O[C@@H]2O[C@H](CO)[C@@H](O)[C@H](O)[C@H]2O)[C@@H]2C(C)CC(=O)[C@]12O` (stereo partly drawn): the Potency entry in assay [1], in assay [2], in assay [3], in assay [4], in assay [5] and in assay [6] was “inactive” in each case.
Turning to `CC1CCC2C(C)(C)C(O)C(O)CC2(C)C12Cc1c(O)cc(CO)c(C=O)c1O2` (stereo not drawn), the Potency result in assay [1], in assay [2], in assay [3], in assay [4], in assay [5] and in assay [6] was “inactive” each time.
Turning to `COc1cc(C(C)=O)ccc1O[C@@H]1O[C@H](CO)[C@@H](O)[C@H](O)[C@H]1O`, the Potency result in assay [1], in assay [2], in assay [3], in assay [4], in assay [5] and in assay [6] was “inactive” throughout.
For `COC(=O)C[C@@H]1C(C(=O)O)=CO[C@@H](O[C@@H]2O[C@H](CO)[C@@H](O)[C@H](O)[C@H]2O)/C1=C\COC(=O)/C=C/c1ccc(O)c(OC)c1`, the Potency result in assay [1], in assay [2], in assay [3], in assay [4], in assay [5] and in assay [6] was “inactive” each time.
In the case of `COc1cc(C)c(C(=O)O[C@@H]2[C@H](O)[C@@H](CO)O[C@H]2n2ccc(=O)[nH]c2=O)c(OC)c1`, the Potency entry in assay [1], in assay [2], in assay [3], in assay [4], in assay [5] and in assay [6] was “inactive” in each case.

(Values after PubChem BioAssay (NCATS).)
